Data taken from PubChem BioAssay (Tox21).
Results filed as inconclusive are left out. The source made the active and inactive calls. Unless noted, calls come from the whole dose curve; as a rule, active = well fitted curve in the direction sought with a large enough effect in the repeat runs; inconclusive = weak or mixed curves; inactive = no such curve, though single readings can be large; an effect the other way counts as inactive or inconclusive.

Columns and labels:
[1] = qHTS assay to identify small molecule antagonists of the androgen receptor (AR) signaling pathway using the MDA cell line in the presence of 0.5 nM R1881 - cell viability counter screen (AID 1259242); note: nearly all actives have a fitted effect of over 45% in size
Method in brief: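 Viability of MDA-kb2 cells was multiplexed with the luciferase AR readout; after 16 hr with compounds and R1881 at 0.5 nM final, CellTiter-Fluor fluorescence was recorded.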

[2] = target: Estrogen receptor (Homo sapiens) (UniProt P03372); assay: qHTS assay to identify small molecule antagonists of the estrogen receptor alpha (ER-alpha) signaling pathway using the BG1 cell line in the presence of 0.1 nM 17-beta-estradiol (AID 1259244); note: nearly all actives have a fitted effect of over 50% in size
Estrogen receptor (Homo sapiens), sequence (P03372 whole entry, looked up): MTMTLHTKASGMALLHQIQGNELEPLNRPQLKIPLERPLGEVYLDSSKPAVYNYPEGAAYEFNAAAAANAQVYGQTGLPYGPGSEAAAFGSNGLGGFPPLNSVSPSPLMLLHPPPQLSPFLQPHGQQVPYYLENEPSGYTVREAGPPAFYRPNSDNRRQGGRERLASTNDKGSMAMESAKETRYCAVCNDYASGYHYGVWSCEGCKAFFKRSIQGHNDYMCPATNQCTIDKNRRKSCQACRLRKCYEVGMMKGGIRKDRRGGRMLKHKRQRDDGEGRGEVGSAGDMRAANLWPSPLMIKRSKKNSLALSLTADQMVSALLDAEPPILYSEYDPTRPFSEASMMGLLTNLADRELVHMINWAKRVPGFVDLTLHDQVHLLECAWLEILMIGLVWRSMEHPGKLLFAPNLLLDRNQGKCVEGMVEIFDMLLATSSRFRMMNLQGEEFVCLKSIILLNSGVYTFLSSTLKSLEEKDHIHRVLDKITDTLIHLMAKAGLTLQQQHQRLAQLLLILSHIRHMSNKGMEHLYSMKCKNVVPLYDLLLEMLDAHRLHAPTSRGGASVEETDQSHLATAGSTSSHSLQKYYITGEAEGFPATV
Method in brief: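 Estradiol at 0.1 nM (final) stimulates the endogenous ER-alpha of VM7Luc4E2 cells carrying an ERE-driven luciferase; compounds are co-incubated 22 h at 37C and luciferase output quantified by luminescence.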

[3] = qHTS assay to identify small molecule phospholipidosis (PLD) inducers (AID 1259344; active = well fitted curve in the direction sought with a large enough effect; an effect the other way counts as inactive or inconclusive)
Method in brief: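 HepG2 cells grown on collagen I take up LipidTOX Red while exposed to compound for 24 h; after fixation they are imaged at 20x and pit metrics are extracted.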

[4] = qHTS assay to identify small molecule HDAC inhibitors (AID 1259364);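 note: wild-type HCT-116 cells with endogenous class I/II HDAC activity; top concentration of the series differs between compounds; nearly all actives have a fitted effect of over 45% in size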
Method in brief: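 Read-out: luminescence of HDAC-Glo I/II reagent, 30 min RT, reflecting class I/II deacetylase activity in whole HCT-116 cells pre-exposed 2 h to DMSO-dissolved compounds.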

[5] = qHTS assay to identify small molecule HDAC inhibitors - cell viability counter screen (AID 1259365); note: series mostly up to about 92 µM; nearly all actives have a fitted effect of over 50% in size
Method in brief: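 HCT-116 (wild type), 1,500 cells/well, overnight 37C/5% CO2; compound in DMSO 2hr; CellTiter-Glo 30min RT; luminescence read.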

[6] = qHTS assay to identify small molecule agonists of the sonic hedgehog signaling (Shh) pathway - cell viability counter screen (AID 1259366); note: nearly all actives have a fitted effect of over 50% in size
Method in brief: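 CellTiter-Fluor fluorescence read-out, 1 hr at 37C, added after 23hr compound exposure. Cells: 3T3 Gli1-Luc, an NIH/3T3 clone with stably integrated Gli1-Luc reporter, plated 4hr before compound.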

[7] = qHTS assay to identify small molecule antagonists of the sonic hedgehog signaling (Shh) pathway - cell viability counter screen (AID 1259367); note: nearly all actives have a fitted effect of over 55% in size
Method in brief: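 After a 4 hr settling period, 3T3 Gli1-Luc cells were treated with DMSO-dissolved chemicals and conditioned medium, kept 24 hr at 37C in 5% CO2, and assayed for viability by CellTiter-Fluor fluorescence following 1 hr reagent incubation.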

[8] = qHTS assay to identify small molecule agonists of the sonic hedgehog signaling (Shh) pathway (AID 1259368; calls by dose curve;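 note: NIH/3T3-derived 3T3Gli1-Luc cells carrying a stable Gli1-driven firefly luciferase reporter; series mostly up to about 92 µM; nearly all actives have a fitted effect of over 15% in size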)
Method in brief: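 A Gli1 transcriptional response element controlled firefly luciferase in 3T3Gli1-Luc cells. Compounds and a positive control were added 4 hr after plating, and cells were incubated a further 24 hr at 37 C before luminescence detection.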

[9] = qHTS assay to identify small molecule antagonists of the sonic hedgehog signaling (Shh) pathway (AID 1259369; calls by dose curve; note: nearly all actives have a fitted effect of over 45% in size)
Method in brief: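 For antagonist detection, the reporter line received test compounds together with conditioned medium, incubated 24hr at 37 C, 5% CO2, then luminescence was recorded following 30min room-temperature luciferase reagent incubation.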

[10] = target: Estrogen receptor beta (Homo sapiens) (UniProt Q92731); assay: qHTS assay to identify small molecule agonists of the estrogen receptor beta (ER-beta) signaling pathway (AID 1259377; active = well fitted activation curve with a large enough effect in the signal ratio in the repeat runs, not every such curve was filed as active; the % refers to the signal ratio)
Estrogen receptor beta (Homo sapiens), sequence (Q92731 whole entry, looked up): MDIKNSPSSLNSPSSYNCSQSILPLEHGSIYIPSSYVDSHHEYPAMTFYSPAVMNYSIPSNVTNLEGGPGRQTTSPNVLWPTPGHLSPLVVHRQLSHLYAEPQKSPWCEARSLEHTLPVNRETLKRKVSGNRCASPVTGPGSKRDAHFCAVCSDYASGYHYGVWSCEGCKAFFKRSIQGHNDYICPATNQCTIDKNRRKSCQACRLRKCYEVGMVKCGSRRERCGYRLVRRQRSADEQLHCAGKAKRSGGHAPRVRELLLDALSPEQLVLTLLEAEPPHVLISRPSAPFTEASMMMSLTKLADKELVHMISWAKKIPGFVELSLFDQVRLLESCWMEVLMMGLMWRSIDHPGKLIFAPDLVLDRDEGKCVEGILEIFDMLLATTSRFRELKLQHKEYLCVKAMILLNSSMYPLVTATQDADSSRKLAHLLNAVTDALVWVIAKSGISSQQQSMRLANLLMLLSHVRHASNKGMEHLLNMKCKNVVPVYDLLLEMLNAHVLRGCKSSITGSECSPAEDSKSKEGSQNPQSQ
Method in brief: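 Beta-lactamase reporter readout: fluorescence of LiveBLAzer B/G FRET substrate after 2 h at room temperature, following 16 h compound treatment of ER-beta-UAS-bla HEK293T cells at 37C in 2% charcoal-stripped FBS medium.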

[11] = target: Estrogen receptor beta (Homo sapiens) (UniProt Q92731); assay: qHTS assay to identify small molecule antagonists of the estrogen receptor beta (ER-beta) signaling pathway (AID 1259378; active = well fitted inhibition curve with a large enough effect in the signal ratio in the repeat runs, not every such curve was filed as active; the % refers to the signal ratio)
Method in brief: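 ER-beta-UAS-bla HEK293T (GripTite) cells in 2% charcoal-stripped FBS medium were preincubated 6 hr at 37C, dosed with compound, then stimulated with 1 nM E2 (final) for 16 hr; beta-lactamase reporter read by B/G FRET fluorescence after 2 hr substrate loading.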

[12] = qHTS assay to identify small molecule agonists of the androgen receptor (AR) signaling pathway in the presence of an antagonist - cell viability counter screen (AID 1259379);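 note: MDA-kb2 human breast cancer cells carrying an MMTV luciferase reporter; series mostly up to about 92 µM; nearly all actives have a fitted effect of over 25% in size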
Method in brief: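 Seed MDA-kb2 at 3,000 cells/well; incubate 5 hr, 37C, 0% CO2. Add nilutamide to 3.0uM final, then pin compounds at 15 concentrations. Incubate 16 hr. Add CellTiter-Fluor at 15 hr, read fluorescence after 1 hr.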

[13] = qHTS assay to identify small molecule agonists of the estrogen receptor beta (ER-beta) signaling pathway - cell viability counter screen (AID 1259380); note: nearly all actives have a fitted effect of over 30% in size
Method in brief: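 CellTiter-Glo read, 30 min RT, same wells as bla assay; cells ER-beta-UAS-bla HEK293T; 16 hr compound, 37C; medium 2% charcoal-stripped FBS.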

[14] = qHTS assay to identify small molecule antagonists of the estrogen receptor beta (ER-beta) signaling pathway - cell viability counter screen (AID 1259382); note: series mostly up to about 92 µM; nearly all actives have a fitted effect of over 55% in size
Method in brief: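 In this multiplexed counter screen, cells were seeded at 2,000 per well in medium with 2% charcoal-stripped FBS and incubated 6 hr before compound and 1nM final E2 were added. Sixteen hours later, ATP-based luminescence reported viability.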

[15] = target: Estrogen receptor (Homo sapiens) (UniProt P03372); assay: qHTS assay to identify small molecule agonists of the estrogen receptor alpha (ER-alpha) signaling pathway in the presence of an antagonist (AID 1259383; calls by dose curve; note: top concentration of the series differs between compounds; nearly all actives have a fitted effect of over 15% in size)
Method in brief: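 Stably transfected VM7Luc4E2 reporter cells, kept 5 days in charcoal-stripped serum, received ICI-182,780 at 10.0nM final before compound addition. Following 22hr incubation at 37C and 5% CO2, luciferase signal was read by luminescence.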

[16] = qHTS assay to identify small molecule agonists or antagonists of the thyroid stimulating hormone receptor (TSHR) signaling pathway - wild type cell line counter screen (AID 1259384; calls by dose curve)
Method in brief: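 Wild-type HEK293 cells were plated 18 h at 37 C/5% CO2, pin-dosed with compound plus Ro20-1724 medium, held 30 min at room temperature, then given cAMP-d2 and anti-cAMP-cryptate; fluorescence was read after 1 h. Fifteen concentrations, triplicate.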

[17] = target: Thyrotropin receptor (Homo sapiens) (UniProt P16473); assay: qHTS assay to identify small molecule antagonists of the thyroid stimulating hormone receptor (TSHR) signaling pathway (AID 1259385; calls by dose curve; note: nearly all actives have a fitted effect of over 20% in size)
Thyrotropin receptor (Homo sapiens), sequence (P16473 whole entry, looked up): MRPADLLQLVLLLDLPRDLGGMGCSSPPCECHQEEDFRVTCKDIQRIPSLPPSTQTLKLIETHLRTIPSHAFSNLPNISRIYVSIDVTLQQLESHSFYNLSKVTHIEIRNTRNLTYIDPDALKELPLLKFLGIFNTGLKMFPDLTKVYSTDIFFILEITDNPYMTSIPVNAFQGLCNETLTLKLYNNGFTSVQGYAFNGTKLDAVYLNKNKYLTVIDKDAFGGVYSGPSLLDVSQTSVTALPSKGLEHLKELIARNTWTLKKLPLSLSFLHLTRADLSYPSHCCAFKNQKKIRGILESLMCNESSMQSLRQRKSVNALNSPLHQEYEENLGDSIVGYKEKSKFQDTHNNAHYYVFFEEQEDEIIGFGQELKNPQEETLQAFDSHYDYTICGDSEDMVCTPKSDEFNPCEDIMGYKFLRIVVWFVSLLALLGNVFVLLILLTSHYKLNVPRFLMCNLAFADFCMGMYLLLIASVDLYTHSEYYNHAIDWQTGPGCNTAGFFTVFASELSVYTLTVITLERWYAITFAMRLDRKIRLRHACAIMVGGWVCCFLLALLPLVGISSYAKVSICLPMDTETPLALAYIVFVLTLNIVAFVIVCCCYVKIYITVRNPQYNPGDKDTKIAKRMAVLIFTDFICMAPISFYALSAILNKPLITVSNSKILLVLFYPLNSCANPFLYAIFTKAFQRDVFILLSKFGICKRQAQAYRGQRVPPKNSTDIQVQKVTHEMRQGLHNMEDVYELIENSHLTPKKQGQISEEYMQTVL
Method in brief: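 TSHR-HEK293 cells were plated and held 18 h at 37C/5% CO2, then given compound plus Ro20-1724 and stimulated with TSH at 1.5 ng/mL final. After 30 min at room temperature, cAMP was detected with cAMP-d2/anti-cAMP-cryptate (1 h) by fluorescence.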

[18] = qHTS assay to identify small molecule agonists of the estrogen receptor alpha (ER-alpha) signaling pathway in the presence of an antagonist - cell viability counter screen (AID 1259386);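 note: series mostly up to about 92 µM; cells exposed to compounds for 22 h at 37 °C before the viability read; nearly all actives have a fitted effect of over 30% in size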
Method in brief: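 Viability counter screen using VM7Luc4E2 (full-length ER-alpha, four ERE-luciferase). The cells were treated with compounds alongside ICI-182,780 10.0nM for 22hr, and live-cell protease fluorescence was quantified with CellTiter-Fluor.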

Measured: Potency

CCN(Cc1ccc(Cl)nc1)/C(=C/[N+](=O)[O-])NC
inactive: [1] | [2] | [3] | [4] | [5] | [6] | [7] | [8] | [9] | [10] | [11] | [12] | [13] | [14] | [15] | [16] | [17] | [18]

Cc1cc(C)c(C(=O)P(=O)(C(=O)c2c(C)cc(C)cc2C)c2ccccc2)c(C)c1
inactive: [1] | [2] | [4] | [5] | [6] | [7] | [8] | [9] | [10] | [12] | [13] | [14] | [15] | [16] | [17] | [18]

ClC(Cl)(Cl)C(Cl)(Cl)Cl
inactive: [1] | [2] | [4] | [5] | [6] | [7] | [8] | [9] | [10] | [11] | [12] | [13] | [14] | [15]

NC(=O)O
inactive: [1] | [2] | [4] | [5] | [6] | [7] | [8] | [9] | [12] | [13] | [14] | [15] | [16] | [17] | [18]

O=C(NCO)NCO
inactive: [1] | [2] | [4] | [5] | [6] | [7] | [8] | [9] | [12] | [13] | [14] | [15] | [16] | [17] | [18]

O=NN1CCN(N=O)CC1
inactive: [1] | [2] | [4] | [5] | [6] | [7] | [8] | [9] | [11] | [12] | [13] | [14] | [15] | [16] | [17] | [18]

ClCCCN1CCN(c2cccc(Cl)c2)CC1
inactive: [1] | [2] | [4] | [5] | [6] | [7] | [8] | [9] | [12] | [13] | [14] | [15] | [16] | [17] | [18]

O=S(=O)(O)C(F)(F)C(F)(F)C(F)(F)C(F)(F)C(F)(F)C(F)(F)F
inactive: [1] | [2] | [4] | [5] | [6] | [8] | [9] | [12] | [13] | [14] | [15] | [16] | [17] | [18]
